# Measurements published in article PMC7862700, “An all-to-all approach to the identification of sequence-specific readers for epigenetic DNA modifications on cytosine”.
# Biological target: T1, EHF (Homo sapiens, UniProt Q9NZC4 1-300)
# T1 sequence: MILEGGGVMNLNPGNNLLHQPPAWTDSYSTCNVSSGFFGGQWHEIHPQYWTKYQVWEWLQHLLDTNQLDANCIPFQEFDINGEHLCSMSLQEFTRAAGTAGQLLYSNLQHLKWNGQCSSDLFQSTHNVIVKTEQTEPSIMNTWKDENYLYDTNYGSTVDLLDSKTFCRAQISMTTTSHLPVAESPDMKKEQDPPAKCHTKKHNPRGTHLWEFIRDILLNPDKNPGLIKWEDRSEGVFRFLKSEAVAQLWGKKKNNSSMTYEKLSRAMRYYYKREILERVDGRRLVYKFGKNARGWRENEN
# Assay: DAPPL (digital affinity profiling via proximity ligation, sequencing); 10 mM Tris-HCl pH 7.5, 50 mM NaCl, 1 mM DTT, 4% glycerol, room temperature, 30 min; GST-TFs on glutathione beads, 16-mer random dsDNA library, 0.1% formaldehyde crosslink after washing; high values mean tight binding
# Details: protein: recombinant; tags: N-terminal GST; dsDNA, one strand shown
# In short: (§1)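 Beads coated with glutathione captured GST-fused human transcription factors that had been expressed in yeast, and the factors were then given DNA barcodes and pooled with a tag-only sample. The pools were incubated with 200 nmole of a random double-stranded 16-mer DNA library in Tris/NaCl/DTT/glycerol buffer for 30 min at room temperature, washed, crosslinked with 0.1% formaldehyde and proximity-ligated with BsaI/T4 ligase at 37 °C for 1 h. PCR amplification and Illumina NextSeq500 sequencing came last. Binding signal is each hexamer's read frequency for a factor divided by its frequency for the tag-only sample.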
row,Sequence,binding signal
1,AAACGG,"1.26 fold enrichment (6-mer frequency, TF over GST control)"
2,CCTGTA,"1.14 fold enrichment (6-mer frequency, TF over GST control)"
3,TACAGG,"1.17 fold enrichment (6-mer frequency, TF over GST control)"
4,ACCGCC,"1.36 fold enrichment (6-mer frequency, TF over GST control)"
5,ATCACA,"1.04 fold enrichment (6-mer frequency, TF over GST control)"
6,CCTACC,"1.33 fold enrichment (6-mer frequency, TF over GST control)"
7,TGCTGA,"1.14 fold enrichment (6-mer frequency, TF over GST control)"
8,TGCAAT,"1.12 fold enrichment (6-mer frequency, TF over GST control)"
9,TGTATA,"1.18 fold enrichment (6-mer frequency, TF over GST control)"
10,GGCTTA,"1.02 fold enrichment (6-mer frequency, TF over GST control)"
11,AAAGGG,"1.2 fold enrichment (6-mer frequency, TF over GST control)"
12,GCCTCC,"1.31 fold enrichment (6-mer frequency, TF over GST control)"
13,GATATC,"1.44 fold enrichment (6-mer frequency, TF over GST control)"
14,TACCCA,"1.05 fold enrichment (6-mer frequency, TF over GST control)"
15,CTGACC,"1.59 fold enrichment (6-mer frequency, TF over GST control)"
16,CCATCA,"1.18 fold enrichment (6-mer frequency, TF over GST control)"
17,TACGTC,"1.25 fold enrichment (6-mer frequency, TF over GST control)"
18,ATACGT,"1.24 fold enrichment (6-mer frequency, TF over GST control)"
19,GGATAT,"1.55 fold enrichment (6-mer frequency, TF over GST control)"
20,GGTCTA,"1.23 fold enrichment (6-mer frequency, TF over GST control)"

# Biological target: SPI1 (Homo sapiens, UniProt P17947 1-270)
# Assay: as above
# Details: protein: recombinant; tags: N-terminal GST; dsDNA, one strand shown
# In short: as §1
row,Sequence,binding signal
1,TACCGC,"1.19 fold enrichment (6-mer frequency, TF over GST control)"
2,TGCATA,"1.15 fold enrichment (6-mer frequency, TF over GST control)"
3,AAGTCA,"1.3 fold enrichment (6-mer frequency, TF over GST control)"
4,CGCTCA,"1.16 fold enrichment (6-mer frequency, TF over GST control)"
5,TCACCC,"1.12 fold enrichment (6-mer frequency, TF over GST control)"
6,CTCAGT,"1.18 fold enrichment (6-mer frequency, TF over GST control)"
7,CCTCGG,"1.14 fold enrichment (6-mer frequency, TF over GST control)"
8,TGATGT,"1.25 fold enrichment (6-mer frequency, TF over GST control)"
9,TCCGTT,"1.53 fold enrichment (6-mer frequency, TF over GST control)"
10,CGGTTT,"1.44 fold enrichment (6-mer frequency, TF over GST control)"
11,CTACGT,"1.08 fold enrichment (6-mer frequency, TF over GST control)"
12,TCACAT,"1.32 fold enrichment (6-mer frequency, TF over GST control)"
13,TCAATG,"1.07 fold enrichment (6-mer frequency, TF over GST control)"
14,ACCACT,"1.38 fold enrichment (6-mer frequency, TF over GST control)"
15,TTGTTG,"1.15 fold enrichment (6-mer frequency, TF over GST control)"
16,GGCATT,"1.05 fold enrichment (6-mer frequency, TF over GST control)"
17,ACCTTG,"1.17 fold enrichment (6-mer frequency, TF over GST control)"
18,AACGGC,"1.2 fold enrichment (6-mer frequency, TF over GST control)"
19,TCATGC,"1.07 fold enrichment (6-mer frequency, TF over GST control)"
20,AAACGG,"1.47 fold enrichment (6-mer frequency, TF over GST control)"

row,Sequence,binding signal
1,CCTGTA,"1.28 fold enrichment (6-mer frequency, TF over GST control)"
2,TACAGG,"1.12 fold enrichment (6-mer frequency, TF over GST control)"
3,ACCGCC,"1.19 fold enrichment (6-mer frequency, TF over GST control)"
4,ATCACA,"1.06 fold enrichment (6-mer frequency, TF over GST control)"
5,CCTACC,"1.31 fold enrichment (6-mer frequency, TF over GST control)"
6,TGCTGA,"1.12 fold enrichment (6-mer frequency, TF over GST control)"
7,TGCAAT,"1.19 fold enrichment (6-mer frequency, TF over GST control)"
8,TGTATA,"1.03 fold enrichment (6-mer frequency, TF over GST control)"
9,GGCTTA,"1.02 fold enrichment (6-mer frequency, TF over GST control)"
10,AAAGGG,"1.68 fold enrichment (6-mer frequency, TF over GST control)"
11,GCCTCC,"1.38 fold enrichment (6-mer frequency, TF over GST control)"
12,GATATC,"1.4 fold enrichment (6-mer frequency, TF over GST control)"
13,TACCCA,"1.09 fold enrichment (6-mer frequency, TF over GST control)"
14,CTGACC,"1.25 fold enrichment (6-mer frequency, TF over GST control)"
15,CCATCA,"1.19 fold enrichment (6-mer frequency, TF over GST control)"
16,TACGTC,"1.12 fold enrichment (6-mer frequency, TF over GST control)"
17,ATACGT,"1.06 fold enrichment (6-mer frequency, TF over GST control)"
18,GGATAT,"1.37 fold enrichment (6-mer frequency, TF over GST control)"
19,GGTCTA,"1.02 fold enrichment (6-mer frequency, TF over GST control)"
